Source: PubChem BioAssay (NCATS)
Inconclusive results are not listed. A number with no mark means an inactive call. Active and inactive are the calls of the source. Calls follow the shape of the dose curve; as a rule, active = well fitted inhibition curve with a large enough effect; inconclusive = small, poorly fitted or top-dose-only effect; inactive = no such curve, though single readings can be large or run the other way.

Biological target: Retinaldehyde dehydrogenase 3 (Homo sapiens) (UniProt P47895)
Assay: qHTS for Inhibitors of the Aldehyde Dehydrogenase Family (ALDH1A3) Confirmatory screens (AID 2061311); also: nearly all actives have a fitted effect of over 60% in size
Details: ALDH inhibition qHTS; series mostly up to 46 µM; activity change, negative = inhibition: at the top concentration
% is scaled to controls: 0 for no effect and ±100 for the full control effect.

SMILES	activity change, negative = inhibition [%]	outcome
CCc1ccccc1NC(=O)c1ccc(F)c(S(=O)(=O)N2CCN(c3cccc(Cl)c3)CC2)c1	4.87	–
COc1ccc(N2CCN(C(=O)CS(=O)(=O)c3cccc4nsnc34)CC2)cc1	2.92	–
O=C(O)c1cc(Br)c(O)c2ncccc12	1.04	–
O=C(Nc1ccc(Oc2ccccc2)cc1)c1ccc(F)c(S(=O)(=O)N2CCN(c3cccc(Cl)c3)CC2)c1	–	inactive
CN(C)Cc1nnc(C2CC(NC(=O)c3ccc4scnc4c3)C2)n1C (configuration not stated)	-5.86	–
CCOCc1ccccc1Nc1ncnc2onc(-c3ccc(Cl)cc3)c12	3.24	–

Biological target: Retinal dehydrogenase 2 (Homo sapiens) (UniProt O94788)
Assay: qHTS for Inhibitors of the Aldehyde Dehydrogenase Family (ALDH1A2) Confirmation screens (AID 2061314); also: nearly all actives have a fitted effect of over 65% in size; also: potency is read from the fitted curve at half-maximal effect
Details: ALDH1A2 enzyme inhibition qHTS confirmation; series mostly up to 45.9 µM; activity, negative = inhibition: at the top concentration

SMILES	Potency	activity, negative = inhibition [%]
O=C(c1ccccc1O)N(Cc1ccco1)Cc1ccco1	11300 nM (active)	–
CCc1nn2c(=O)c(S(=O)(=O)Nc3ccc(C)cc3C)c(C)nc2s1	–	-10.2
CCC(=O)NC(C)c1cc(Cl)c2ccccc2c1O (configuration not stated)	1010 nM (active)	–
COc1cccc(CNc2ccc(S(=O)(=O)Nc3ccc(N4CCNCC4)nc3)cc2)c1O	22500 nM (active)	–
Cc1ccc(N[S+](=O)([O-])c2cc3c(cc2N[C@@H](C)CO)NC(=O)CC3)cc1N[C@@H](C)CO	2830 nM (active)	–
O=C(O)c1cc(Br)c(O)c2ncccc12	449 nM (active)	–
